Results from PubChem BioAssay AID1159580 (chemical genetic matrix, 2015).
Screen size: about 5,500 compounds; about 2,000 (36%) were called active. Roughly 18% stayed inconclusive and do not appear here. No stated cut-off is given here; in the data, active means normalized growth mostly below about 0.91 (no sharp cut-off); inconclusive means no clear call, values can overlap the other calls; inactive means mostly above about 0.92. This is one part of the list.

Assay: chemical genetic growth profiling, strain panel (AID 1159580);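 further: tested at 20 µM; growth read once vehicle control cultures reached saturation at 30 °C; 1 = growth at the plate median or of vehicle wells; lower values mean less growth of the strain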
Conditions: growth OD

Measured: normalized growth

NC(=O)c1ccc[n+]([C@@H]2O[C@H](COP(=O)([O-])OP(=O)(O)OC[C@H]3O[C@@H](n4cnc5c(N)ncnc54)[C@H](O)[C@@H]3O)[C@@H](O)[C@H]2O)c1
inactive: S. cerevisiae deletion strains, locus YJR075W, strain HOC1, active compounds read low 1.02 | S. cerevisiae deletion strains, locus YKL009W, strain mrt4, active compounds read low 0.975 | S. cerevisiae deletion strains, locus YKL068W, active compounds read low 0.987 | S. cerevisiae deletion strains, locus YKL085W, strain MDH1 (second series), active compounds read low 0.986 | S. cerevisiae deletion strains, locus YKL085W, strain MDH1, active compounds read low 0.986 | S. cerevisiae deletion strains, locus YKL160W, strain elf1, active compounds read low 1.06 | S. cerevisiae deletion strains, locus YKL190W, strain CNB1, active compounds read low 0.996 | S. cerevisiae deletion strains, locus YKR001C, strain vps1, active compounds read low 0.997 | S. cerevisiae deletion strains, locus YKR026C, strain gcn3, active compounds read low 1.02 | S. cerevisiae deletion strains, locus YKR091W, strain srl3, active compounds read low 1.02 | S. cerevisiae deletion strains, locus YLL001W, strain dnm1, active compounds read low 1.03 | S. cerevisiae deletion strains, locus YLL026W, active compounds read low 1.02 | S. cerevisiae deletion strains, locus YLL041C, strain sdh2, active compounds read low 1.04 | S. cerevisiae deletion strains, locus YLR027C, strain aat2, active compounds read low 1.03 | S. cerevisiae deletion strains, locus YLR039C, strain RIC1, active compounds read low 0.987 | S. cerevisiae deletion strains, locus YLR058C, strain SHM2, active compounds read low 0.977 | S. cerevisiae deletion strains, locus YLR102C, strain apc9, active compounds read low 0.989 | S. cerevisiae deletion strains, locus YLR113W, strain HOG1, active compounds read low 0.982 | S. cerevisiae deletion strains, locus YLR221C, strain rsa3, active compounds read low 1.04 | S. cerevisiae deletion strains, locus YLR258W, strain gsy2, active compounds read low 1.04 | S. cerevisiae deletion strains, locus YLR262C, strain YPT6 (second series), active compounds read low 1.05 | S. cerevisiae deletion strains, locus YLR262C, strain YPT6, active compounds read low 0.939 | S. cerevisiae deletion strains, locus YLR268W, strain sec22, active compounds read low 1.08 | S. cerevisiae deletion strains, locus YLR320W, strain mms22, active compounds read low 1.03 | S. cerevisiae deletion strains, locus YLR330W, strain CHS5, active compounds read low 0.982 | S. cerevisiae deletion strains, locus YLR342W, strain FKS1 (second series), active compounds read low 0.986 | S. cerevisiae deletion strains, locus YLR342W, strain FKS1, active compounds read low 1.02 | S. cerevisiae deletion strains, locus YLR357W, strain rsc2, active compounds read low 1.05 | S. cerevisiae deletion strains, locus YLR370C, strain arc18, active compounds read low 1.04 | S. cerevisiae deletion strains, locus YLR371W, strain rom2, active compounds read low 0.977 | S. cerevisiae deletion strains, locus YLR384C, strain iki3, active compounds read low 1.04 | S. cerevisiae deletion strains, locus YLR418C, strain cdc73, active compounds read low 1.02 | S. cerevisiae deletion strains, locus YML016C, strain PPZ1, active compounds read low 0.982 | S. cerevisiae deletion strains, locus YML032C, strain rad52, active compounds read low 1.01 | S. cerevisiae deletion strains, locus YML120C, strain ndi1, active compounds read low 1.04 | S. cerevisiae deletion strains, locus YML124C, strain tub3, active compounds read low 0.989 | S. cerevisiae deletion strains, locus YMR058W, strain fet3, active compounds read low 1.04 | S. cerevisiae deletion strains, locus YMR078C, strain ctf18, active compounds read low 0.986 | S. cerevisiae deletion strains, locus YMR125W, strain sto1, active compounds read low 1.06 | S. cerevisiae deletion strains, locus YMR129W, active compounds read low 1.02 | S. cerevisiae deletion strains, locus YMR205C, strain PFK2, active compounds read low 1.04 | S. cerevisiae deletion strains, locus YMR223W, strain ubp8, active compounds read low 0.974 | S. cerevisiae deletion strains, locus YMR231W, strain pep5, active compounds read low 1.04 | S. cerevisiae deletion strains, locus YMR263W, strain SAP30, active compounds read low 1 | S. cerevisiae deletion strains, locus YMR307W, strain GAS1, active compounds read low 0.992 | S. cerevisiae deletion strains, locus YNL067W, strain RPL9B, active compounds read low 1.01 | S. cerevisiae deletion strains, locus YNL071W, strain lat1, active compounds read low 1.03 | S. cerevisiae deletion strains, locus YNL128W, strain TEP1, active compounds read low 0.953 | S. cerevisiae deletion strains, locus YNL153C, strain GIM3, active compounds read low 1.02 | S. cerevisiae deletion strains, locus YNL183C, strain NPR1, active compounds read low 0.969 | S. cerevisiae deletion strains, locus YNL209W, strain ssb2, active compounds read low 1.04 | S. cerevisiae deletion strains, locus YNL233W, strain BNI4, active compounds read low 1.02 | S. cerevisiae deletion strains, locus YNL248C, strain rpa49, active compounds read low 1.07 | S. cerevisiae deletion strains, locus YNL250W, strain rad50, active compounds read low 0.985 | S. cerevisiae deletion strains, locus YNL271C, strain bni1, active compounds read low 0.994 | S. cerevisiae deletion strains, locus YNL298W, strain CLA4, active compounds read low 0.996 | S. cerevisiae deletion strains, locus YNL307C, strain MCK1, active compounds read low 1.01 | S. cerevisiae deletion strains, locus YNL322C, strain KRE1 (second series), active compounds read low 1.03 | S. cerevisiae deletion strains, locus YNL322C, strain KRE1, active compounds read low 0.983 | S. cerevisiae deletion strains, locus YNR049C, strain mso1, active compounds read low 1.02 | S. cerevisiae deletion strains, locus YNR052C, strain pop2, active compounds read low 0.995 | S. cerevisiae deletion strains, locus YOL006C, strain TOP1, active compounds read low 1.01 | S. cerevisiae deletion strains, locus YOL012C, strain htz1 0.903 | S. cerevisiae deletion strains, locus YOL147C, strain pex11, active compounds read low 0.994 | S. cerevisiae deletion strains, locus YOR001W, strain rrp6, active compounds read low 1.05 | S. cerevisiae deletion strains, locus YOR061W, strain CKA2, active compounds read low 0.969 | S. cerevisiae deletion strains, locus YOR069W, strain VPS5, active compounds read low 0.993 | S. cerevisiae deletion strains, locus YOR070C, strain gyp1, active compounds read low 1.02 | S. cerevisiae deletion strains, locus YOR080W, strain dia2, active compounds read low 1.02 | S. cerevisiae deletion strains, locus YOR083W, strain WHI5, active compounds read low 1.06 | S. cerevisiae deletion strains, locus YOR106W, strain vam3, active compounds read low 1.07 | S. cerevisiae deletion strains, locus YOR136W, strain idh2, active compounds read low 0.991 | S. cerevisiae deletion strains, locus YOR144C, strain elg1, active compounds read low 0.991 | S. cerevisiae deletion strains, locus YOR184W, strain ser1, active compounds read low 1 | S. cerevisiae deletion strains, locus YOR231W, strain MKK1, active compounds read low 0.999 | S. cerevisiae deletion strains, locus YOR265W, strain rbl2, active compounds read low 1.02 | S. cerevisiae deletion strains, locus YOR270C, strain vph1, active compounds read low 1.14 | S. cerevisiae deletion strains, locus YOR290C, strain snf2, active compounds read low 1.07 | S. cerevisiae deletion strains, locus YOR316C, strain cot1, active compounds read low 0.988 | S. cerevisiae deletion strains, locus YPL051W, strain arl3, active compounds read low 1.05 | S. cerevisiae deletion strains, locus YPL055C, strain LGE1, active compounds read low 0.997 | S. cerevisiae deletion strains, locus YPL078C, strain atp4, active compounds read low 1.08 | S. cerevisiae deletion strains, locus YPL106C, strain sse1, active compounds read low 1.04 | S. cerevisiae deletion strains, locus YPL240C, strain hsp82, active compounds read low 1.01 | S. cerevisiae deletion strains, locus YPL241C, strain CIN2, active compounds read low 0.984 | S. cerevisiae deletion strains, locus YPL256C, strain CLN2, active compounds read low 0.961 | S. cerevisiae deletion strains, locus YPR119W, strain clb2, active compounds read low 0.993 | S. cerevisiae deletion strains, locus YPR141C, strain kar3, active compounds read low 0.991 | S. cerevisiae deletion strains, locus YPR163C, strain tif3, active compounds read low 1 | S. cerevisiae deletion strains, locus YPR167C, strain met16, active compounds read low 0.998 | S. cerevisiae deletion strains, strain wtn01, active compounds read low 1.03 | S. cerevisiae strains, strain wild type, active compounds read low 0.993
